# PubChem BioAssay AID624202 (National Center for Advancing Translational Sciences (NCATS), 2012)
# Out of some 380,000 compounds screened, about 4,000 (1.1%) were called active. Not shown: some 3% with an inconclusive outcome. The call rests on the fitted dose curve; in most records, active means well fitted activation curve with a large enough effect; inconclusive means small, poorly fitted or top-dose-only effect; inactive means no such curve, though single readings can be large or run the other way. The list comes from a sample in which actives are over-represented; it also holds similar structures and randomly drawn compounds. Where a call stands in place of a potency, no number is given.
# Experiment: qHTS Assay to Identify Small Molecule Activators of BRCA1 Expression; further: nearly all actives have a fitted effect of over 80% in size
# Details: MCF7-BRCA1-FFLuc reporter, luminescence, 48 h; series mostly up to 46.1 µM
# Summary of the method: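 Using MCF7 cells harboring a BRCA1 firefly luciferase reporter, plated 2 h before compound pinning, the screen measured luminescence after 48 h incubation. Responses were normalized to DMSO and 10 microM genistein, then fitted for concentration-effect.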
# Potency means the concentration at half of the fitted maximal effect.
row,SMILES,Potency
1,Cc1ccc(C)c(N2CCN(C(=O)CCc3c(C)nc4c(c3C)c(=O)n(C)c(=O)n4C)CC2)c1,inactive
2,COc1ccc(NC(=O)Nc2cccc(-c3noc(C)n3)c2)cc1,inactive
3,O=C(Nc1cnn(Cc2ccc(Cl)cc2)c1)C1CCCC1,inactive
4,COc1ccc2c(c1OC)C(=O)N(c1ccc(O)cc1)C2,4.47 µM (active)
5,CCc1nnc(NC(=O)c2cccs2)s1,12.6 µM (active)
6,CCN(CC)CCNC(=O)c1cc2c(=O)oc3ccc(C)cc3c2s1,inactive
7,CCC(=O)Nc1ccc(C(=O)Nc2cc(C)on2)cc1,inactive
8,CCOc1ccc(CCNC(=O)c2c(C)oc3ncn(C)c(=O)c23)cc1,inactive
9,COc1ccc(OCc2cc(C(=O)N3CCCC3)no2)c2ccccc12,inactive
10,CC1(C)Cc2ccccc2-c2c[nH]c(=O)n21,inactive
11,O=C(CCS(=O)(=O)c1ccccc1)NC1CCCC1,10 µM (active)
12,Cc1ccc(NC(=S)NC2CCCC2)cc1,10 µM (active)
13,CCCN1CNC(=S)N(CCc2ccccc2)C1,inactive
14,Cc1cc2ccccc2n1CCNC(=O)c1ccc(F)cc1,inactive
15,Cc1ccccc1-n1c(=O)c2ccccc2n(Cc2ccc(F)cc2)c1=O,inactive
16,COc1ccc(NC(=O)COC(=O)c2n[nH]c3ccccc23)c(OC)c1,inactive
17,COc1cccc(NC(=O)COc2cccnc2[N+](=O)[O-])c1,inactive
18,CCc1ccc(C(=O)COC(=O)c2ccco2)cc1,inactive
19,COc1cccc(C(O)Cc2nc3ccccc3n2C)c1OC (stereo not drawn),inactive
20,CCc1ccc(OCCCn2c(CCCNC(=O)C3CCCCC3)nc3ccccc32)cc1,inactive
21,Cc1sc(NC(=O)C2=COCCO2)c(C#N)c1C,12.6 µM (active)
22,CC(C)(C)C1CCC(NC(=O)c2cnn3c2NC(=C2CC2)C=C3C(F)F)CC1 (stereo not drawn),inactive
23,Cn1c(=O)c2c(nc(NCCc3ccccc3)n2Cc2ccccc2Br)n(C)c1=O,inactive
24,CCCCN(C)S(=O)(=O)c1ccc(C(=O)Nc2sc3c(c2C(N)=O)CC(C)(C)NC3(C)C)cc1,inactive
25,COC(=O)c1ccccc1NC(=O)c1cnn(-c2ccc(F)cc2)c1-n1cccc1,inactive
26,Cc1cc(C)c(NC(=O)Cn2c(SCC(=O)NCc3ccccc3)nc3ccccc32)c(C)c1,inactive
27,N#Cc1ccc(C2N=C(c3ccccc3)NO2)cc1 (stereo not drawn),2.51 µM (active)
28,Cc1ccc(C)c(NC(=O)c2ccc(OC(=O)c3ccco3)cc2)c1,inactive
